ugtP null kill: compounds lethal to S. aureus RN4220 ugtP deletion mutant; growth inhibition, % (test concentration not listed); OD600 growth, 16 h; 330,000 tested, 0.54% active; in the data active = growth inhibition above about 68%;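 also: plate controls were untreated wells for no effect and antibiotic for full effect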
Mtb hypoxia rep: reduces hypoxia-regulated biosensor signal in M. tuberculosis. M. tuberculosis hypoxia-regulated fluorescent reporter, fluorescence. fluorescence inhibition, % (concentration not given with the values). 300,000 tested, 0.1% active. AID 1159583; in the data active = fluorescence inhibition mostly above about 23%, no sharp cut-off; inactive = mostly below about 17%
CCHF vOTU inh: blocks the CCHF virus ovarian tumor domain protease | CCHFV vOTU protease, Pep-AMC fluorescence | inhibition, % at 11.5 µM | 370,000 tested, 0.55% active | AID 651958; in the data active = inhibition above about 30%; also: 0% = vehicle wells with enzyme and 100% = no enzyme wells
Sa RN4220 lethal: S. aureus RN4220 growth inhibition; OD600, 16 h; 330,000 tested, 0.33% active; inhibition, % (concentration not given with the values); in the data active = inhibition above about 85%;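 also: plate controls were untreated cells for no effect and reference antibiotic for full effect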
SSB-PriA inh: inhibitors of Klebsiella pneumoniae PriA binding to SSB C-terminal tail; AlphaScreen SSBct-PriA binding, biotinylated peptide; inhibition, % at 33 µM; 430,000 tested, 0.6% active; AID 1272365; in the data active = inhibition mostly above about 37%, no sharp cut-off; inactive = mostly below about 20%;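 also: plate controls were negative control peptide for no effect and reference peptide for full effect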
Starred values were filed as active, the others as inactive; . = no result given; + = active, no number; ! = not confirmed by another sample. Hits are enriched below; roughly 1.4% of the tested compounds scored in any of these assays.

SMILES	ugtP null kill	Mtb hypoxia rep	CCHF vOTU inh	Sa RN4220 lethal	SSB-PriA inh
Cc1ccc(OCc2nc(C#N)c(N3CCN(c4ccccc4)CC3)o2)cc1	.	.	.	.	74*
Cc1cc(/C=c2\sc3nc4ccccc4n3c2=O)c(C)n1-c1ccc(C(=O)O)cc1	.	.	6	.	.
COc1ccc(C=NN2C(=O)c3ccccc3C2=O)cc1	2	7	.	1	-10
O=[N+]([O-])c1ccc(N2CCOCC2)cc1N1CCCCC1	16	9	3	7	14
Brc1nc(-c2ccccn2)n[nH]1	.	.	.	.	142*
CCCC(=O)Nc1ccc(S(=O)(=O)Nc2ccc3c(c2)N(C(=O)COC)CCC3)cc1	.	.	.	.	11
COCCn1c(SCc2cccc(Cl)c2)nc2cc(C(=O)NC3CCCC3)ccc2c1=O	.	.	.	.	0
O=C(Oc1c(CN2CCOCC2)cc(Cl)c2cccnc12)c1cccs1	7	-6	-10	7	91*!
O=C(/C=C/c1cccs1)NC(=S)Nc1ccccc1	+	7	7	97	7
Cc1cc(Nc2ccccc2)nc(N2CCNCC2)n1	.	.	.	.	-3
COc1ccc(OC)c(NC(=O)CSc2nnc(Cc3cccn3C)n2Cc2ccccc2)c1	.	.	.	.	39*
O=[N+]([O-])c1ccc(Nc2ccccc2Cl)c2nonc12	.	.	.	.	59*
COc1ccc(OCc2ccc(-c3nc(C#N)c(N4CCC(C(N)=O)CC4)o3)o2)cc1	.	.	.	.	37*
COCCNS(=O)(=O)c1ccc(-c2ccc(C)cc2)cc1	0	77*	-8	2	-17
O/N=C/c1ccccc1OCc1ccccc1F	.	.	-3	.	.
O=C(/C=C/c1ccco1)NC(=S)Nc1ccccc1	93*	6	11	2	-3
COc1ccc(Cl)c2sc(NCCN3CCOCC3)nc12	.	.	.	.	15
O=[N+]([O-])c1cc(C(F)(F)F)cc([N+](=O)[O-])c1Sc1cccc2cccnc12	.	.	.	.	56*
Nc1c(N)c2cccnc2c2ncccc12	.	.	.	.	95*
CCOC(=O)N1CCN(c2cc(=O)n(-c3ccccc3Cl)c(=O)[nH]2)CC1	1	0	-4	2	104*
Cc1nnc(NN=Cc2cc([N+](=O)[O-])c(N3CCC(C)CC3)cc2N2CCC(C)CC2)n1N	-15	-1	.	0	42*
Nc1nonc1C(=O)NN=Cc1cc2c(cc1Br)OCO2	-1	1	.	3	-9
CCOC(=O)c1nc(Nc2ccc(Nc3ccccc3)cc2)c2ccccc2n1	-27	4	17	-2	47*
C1=C(c2sc3ccccc3c2-c2ccc(OCCN3CCOCC3)cc2)CCCC1	.	.	1	.	41*
Cc1ccsc1C=NNc1nc(=O)[nH]nc1C	1	-1	.	5	67*
SMILES	ugtP null kill	Mtb hypoxia rep	CCHF vOTU inh	Sa RN4220 lethal	SSB-PriA inh
CC(C)OC(=O)c1cc(NC(=S)Nc2ccc([N+](=O)[O-])cc2)cc(C(=O)OC(C)C)c1	100*	13	16	100*	-5
COc1ccc(OC)c(NC(=O)CSc2nnc(Cc3cccn3C)n2CCc2ccccc2)c1	-3	5	-1	1	33
O=C(Nc1nc(-c2ccccn2)cs1)c1ccc(Cl)s1	58	.	-3	51	32
COc1ccc(CC(=O)NCCS(=O)(=O)N2CCN(c3ncccn3)CC2)cc1	.	.	.	.	3
C=C1c2cccc(O)c2C(=O)C2C(=O)[C@]3(O)C(=O)C(C(N)=O)C(=O)[C@@H](N(C)C)[C@@H]3[C@@H](O)[C@H]12 (some centres undefined)	.	.	13	.	11
Cc1c(C(=O)O)oc2c1ccc1ccccc12	-5	.	-2	0	-13
C=CCN(CC=C)S(=O)(=O)c1ccc(C(=O)Nc2nc3c(s2)C(=O)CC(C)(C)C3)cc1	.	.	.	.	-15
CCOC(=O)c1c(-c2ccc(OC)cc2)oc2cc(Br)c(OCC(N)=O)cc12	.	.	.	.	-12
COC(=O)c1[nH]c(C)c(C(O)=C2C(=O)C(=O)N(CCCN3CCOCC3)C2c2ccccn2)c1C (centres undefined)	.	.	.	.	3
Cc1ccc(NC(=O)N(CCCN2CCOCC2)Cc2cccs2)cc1C	7	6	1	-1	92*
O=C(Nc1ccc(Cl)cc1)N(CCCN1CCOCC1)Cc1cccs1	6	-5	-2	0	-16
COc1ccc(CN2CCN(Cc3ccccc3)C(CCO)C2)cc1OC (centres undefined)	7	6	-8	1	3
O=C(NCc1cccs1)C1Cc2c(-c3ccccc3Oc3ccccc3)ccnc2O1 (centres undefined)	.	.	9	.	.
Cc1cc(C)c(NS(=O)(=O)c2ccc3c(c2)NC(=O)CCS3)c(C)c1	3	4	19	55	-1
COc1ccc(-c2nc(C#N)c(N3CCCCC3)o2)cc1	14	10	-41	1	50*
CN(C)C1C(=O)C(C(N)=O)=C(O)[C@@]2(O)C(=O)C3=C(O)c4c(O)ccc(Cl)c4C(O)C3CC12 (some centres undefined)	99*	.	.	100*	.
COc1ccc(NC(=O)CN(C)CC(=O)N(CC(C)C)c2c(N)n(CC(C)C)c(=O)[nH]c2=O)cc1	-1	11	-4	8	8
COc1cccc(C=NNC(=S)NC2CC3CC2C2C=CCC32)c1O (centres undefined)	-4	-8	.	1	9
O=C1C=C(c2cccc(Cl)c2)CC(c2ccc(Cl)cc2)C1 (centres undefined)	3	1	.	1	.
O=S(=O)(Nc1ccc(NS(=O)(=O)c2ccc(Cl)cc2)cc1)c1ccc(Cl)cc1	.	.	.	.	-13
CON=C(C(=O)NC1C(=O)N2C(C(=O)O)=C(COC(C)=O)CSC12)c1csc(N)n1 (centres undefined)	100*	.	.	100*	.
CCCN1CCCc2cc(CCNS(=O)(=O)c3cc(C)ccc3OCC)ccc21	.	.	.	.	71*
CN(C)c1ccc(N=Nc2cccc(F)c2)cc1	9	11	12	-2	32
COc1ccc(-n2c(C)nc3ccc(NS(=O)(=O)c4cccc(Cl)c4Cl)cc3c2=O)cc1	.	.	.	.	-7
O=C(COc1ccccc1)NCCSc1c(-c2ccc(Cl)cc2)[nH]c2ccccc12	.	.	.	.	-19
SMILES	ugtP null kill	Mtb hypoxia rep	CCHF vOTU inh	Sa RN4220 lethal	SSB-PriA inh
CCOC(=O)C(O)(NC(=O)c1cccnc1)C(F)(F)F (centres undefined)	58	.	-6	84*	1
Cc1ccccc1OCCC(=O)NNC(=O)c1ccccc1F	9	33*	5	6	3
Cc1ccc(S(=O)(=O)NCCN2CCN(c3ccccc3)CC2)s1	.	.	.	.	5
COc1ccc(C2CC(c3ccccc3)=NN2C(=O)CCC(=O)O)cc1 (centres undefined)	.	.	3	.	-9
O=C(NCc1nc(-c2ccc(C(F)(F)F)cc2)no1)Nc1cc(Cl)cc(Cl)c1	100*	5	-14	100*	-5
C=CCn1c(SCc2c(C)noc2C)nc2sc3c(c2c1=O)CCCCC3	88*	3	-3	4	5
Cc1noc(-c2ccc(N)cc2)n1	.	.	.	.	-2
COc1cccc(C(=O)CSc2ccc(NC(=O)c3cccs3)nn2)c1	.	.	.	.	-8
Cc1ccc(-c2nc(C#N)c(N3CCCCC3)o2)cc1	3	-12	-31	2	87*!

Compound activity from PubChem BioAssay.
